ALOX12 inhib – blocks human 12-lipoxygenase activity; P18054; purified 12-hLO, xylenol orange hydroperoxide absorbance; Potency, µM (series often up to 57.1 µM), for the others: at the top dose activity change, negative = inhibition, most hits filed as inhibitors; actives 0.12% (n = 150,000); AID 1452; active = well fitted inhibition curve with a large enough effect; inconclusive = small, poorly fitted or top-dose-only effect; also: potency is read from the fitted curve at half-maximal effect; % is scaled to controls: 0 for no effect and ±100 for the full control effect; nearly all actives have a fitted effect of over 55% in size
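Purified human 12hLO (150 nM), preincubated 15 min with compound, then 40 uM arachidonic acid for 30 min, room temperature, Hepes pH 7.0 with 0.01% Triton X-100. Hydroperoxide detected by ferrous iron/xylenol orange; 573/405 nm absorbance ratio gives reaction progress.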
PNC assembly inh – inhibitors of perinucleolar compartment assembly | activity change (PNC), negative = inhibition, % at 10 µM | PC3M PTB-GFP, PNC prevalence imaging, 16 h; active compounds read low | actives 3.1% (n = 140,000);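 active = readout at or below -70, meaning at least 70% loss of cells showing the perinucleolar compartment, a nuclear body marking cancer cells; inconclusive = readout between -30 and a set limit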;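 also: plate controls were DMSO wells for no effect and camptothecin positive control wells for full effect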
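Read-out is percentage of cells bearing a perinucleolar compartment, from automated 20x imaging of fixed, Hoechst-stained PC3M PTB-GFP cells. Cells were seeded 4 h, then exposed 16 h to compound (23 nl of library stock) in duplicate plates.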
LMNA splice mod – LMNA splicing modulation; HeLa LMNA splicing GFP/RFP minigene ratio, 48 h; Potency, µM (highest dose often 46.1 µM), inactives show top-dose ratio change, negative = inhibition, most hits filed as inhibitors; actives 0.01% (n = 200,000); active = well fitted inhibition curve with a large enough effect in the signal ratio, with a control signal flat, not every such curve was filed as active; inconclusive = small, poorly fitted or top-dose-only effect, or effect the other way, or a change in a side signal; the % refers to the signal ratio; also: potency is read from the fitted curve at half-maximal effect; % is scaled to controls: 0 for no effect and ±100 for the full control effect
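S3 HeLa cells stably expressing lamin A-EGFP splicing minigene plus DsRed2, 600 cells/well, 48 h compound exposure at 37C. Laser-scanning cytometry; analysed as GFP (500-530 nm)/RFP (575-640 nm) total intensity ratio; 0.5% DMSO vehicle.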
ALDH1A1 inh – blocks purified human ALDH1A1 activity. Purified ALDH1A1, NADH fluorescence, propionaldehyde substrate. Potency, µM (top dose mostly 75.3 µM), for inactives: top-dose activity, negative = inhibition, hits mostly inhibitors. actives 7.3% (n = 220,000);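 also: potency is read from the fitted curve at half-maximal effect; plate controls were no enzyme wells and a reference inhibitor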
Target sequence (P00352 whole entry, looked up): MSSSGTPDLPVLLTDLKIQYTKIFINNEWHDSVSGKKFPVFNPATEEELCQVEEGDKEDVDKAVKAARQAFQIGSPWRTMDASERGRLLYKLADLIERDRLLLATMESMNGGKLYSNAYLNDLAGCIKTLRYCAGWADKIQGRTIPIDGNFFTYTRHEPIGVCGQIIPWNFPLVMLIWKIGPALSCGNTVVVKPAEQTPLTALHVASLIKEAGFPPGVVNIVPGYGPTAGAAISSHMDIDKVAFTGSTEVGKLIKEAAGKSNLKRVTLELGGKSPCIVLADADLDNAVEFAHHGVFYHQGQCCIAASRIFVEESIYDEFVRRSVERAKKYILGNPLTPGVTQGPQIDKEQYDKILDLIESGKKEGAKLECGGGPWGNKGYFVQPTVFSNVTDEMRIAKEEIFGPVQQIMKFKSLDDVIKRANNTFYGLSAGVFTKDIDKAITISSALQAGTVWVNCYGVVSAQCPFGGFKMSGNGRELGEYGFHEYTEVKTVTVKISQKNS
HPGD block – blocks human HPGD enzyme activity; purified HPGD, NADH fluorescence kinetic, PGE2 substrate; AID 894; actives 4.3% (n = 150,000); Potency, µM, for the others: at the top dose activity change, negative = inhibition, most hits filed as inhibitors; P15428; also: potency is read from the fitted curve at half-maximal effect; % is scaled to controls: 0 for no effect and ±100 for the full control effect
Target sequence (P15428 whole entry, looked up): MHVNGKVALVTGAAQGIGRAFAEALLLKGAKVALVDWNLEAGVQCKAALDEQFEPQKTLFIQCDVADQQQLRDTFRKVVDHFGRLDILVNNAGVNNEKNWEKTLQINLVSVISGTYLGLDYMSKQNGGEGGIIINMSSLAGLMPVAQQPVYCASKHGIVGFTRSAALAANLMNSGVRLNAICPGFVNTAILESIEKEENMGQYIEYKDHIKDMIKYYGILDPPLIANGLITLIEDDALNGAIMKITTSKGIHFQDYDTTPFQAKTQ
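20 nM HPGD preincubated 15 min at room temperature with compound in 50 mM Tris-HCl pH 8, 0.01% Tween 20. Started with 1 mM NAD+ and 30 uM prostaglandin E2; NADH fluorescence (360/450 nm) read 5 times over 30-s intervals, last minus first.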
HPGD inh conf – confirmation of human HPGD inhibitors | shares compounds with HPGD block | recombinant HPGD, NADH fluorescence, PGE2 substrate | Potency, µM (top dose mostly 57.1 µM), without a hit: at the top dose activity change, negative = inhibition, hits mostly inhibitors | actives 90% (n = 90); calls by dose curve
The depositor's hits bear a star; [ ] = another dose, or the depositor's remark. This is a sample that favours compounds with a hit; in the whole collection about 10% have one here. Unless noted, calls follow the shape of the dose curve; as a rule, active = well fitted inhibition curve with a large enough effect (not every such curve was filed as active); inconclusive = small, poorly fitted or top-dose-only effect, or another doubt; inactive = no such curve, though single readings can be large or run the other way.

Results for CCOC(=O)c1cc([N+](=O)[O-])c([N+](=O)[O-])cc1NC(C)=O ?
ALOX12 inhib: -3%; PNC assembly inh: -26; LMNA splice mod: inconclusive; ALDH1A1 inh: 8.9µM*; HPGD block: 22µM*

Results for Cc1ccc(C(=O)NC(=S)Nc2ccc(NC(=O)c3cccc(Cl)c3)cc2)cc1 ?
ALOX12 inhib: 2%; PNC assembly inh: inconclusive; LMNA splice mod: -12%; ALDH1A1 inh: -15%; HPGD block: -10%

What do the screens show for `CC1CCN(C(=O)CCc2ccc(Oc3cc([N+](=O)[O-])cc([N+](=O)[O-])c3)cc2)CC1`?
ALOX12 inhib: -4%; PNC assembly inh: 127; LMNA splice mod: inconclusive; ALDH1A1 inh: inconclusive; HPGD block: 1µM*; HPGD inh conf: 0.89µM*

Results for C/C(CS(=O)(=O)c1ccccc1)=N\O ?
LMNA splice mod: 4%[9.22 µM]; ALDH1A1 inh: 13%

What do the screens show for `CC(C)C(N)C(=O)O` (stereo unspecified)?
ALDH1A1 inh: -7%

What do the screens show for `CN(C)c1ccc(NS(=O)(=O)c2ccc(Cl)cc2)cc1`?
ALOX12 inhib: -5%; PNC assembly inh: 8; LMNA splice mod: -13%; ALDH1A1 inh: inconclusive; HPGD block: -13%

How did COc1ccccc1CNC(=O)CSc1ccsc1[N+](=O)[O-] do in these assays?
ALDH1A1 inh: -7%

What do the screens show for `Oc1ccc(-c2n[nH]c(=S)n2-c2ccc3c(c2)OCCO3)c(O)c1`?
ALOX12 inhib: -8%; PNC assembly inh: 26; LMNA splice mod: inconclusive; ALDH1A1 inh: inconclusive; HPGD block: 14µM*

What do the screens show for `O=S(=O)(c1ccc2ccccc2c1)N1CCN(S(=O)(=O)c2ccc3ccccc3c2)CC1`?
ALOX12 inhib: 2%[11.4 µM]; ALDH1A1 inh: 3%[13.5 µM]; HPGD block: 0%

How did CCCSc1oc(-c2ccco2)nc1S(=O)(=O)c1ccccc1 do in these assays?
ALOX12 inhib: 0%; PNC assembly inh: inconclusive; LMNA splice mod: -4%; ALDH1A1 inh: inconclusive; HPGD block: -26%

What do the screens show for `O=C(Nc1ccc(CN2CCCCC2)cc1)c1ccc2c(c1)OCO2`?
ALOX12 inhib: -3%; PNC assembly inh: 46; LMNA splice mod: -10%; ALDH1A1 inh: -1%; HPGD block: 28µM*

Results for COc1ccccc1N1C(=O)N(C(C)=O)C2C1Nc1ccccc1N2C (stereo unspecified) ?
ALOX12 inhib: inconclusive; PNC assembly inh: -4; LMNA splice mod: inconclusive; ALDH1A1 inh: 1.8µM*; HPGD block: -10%

Results for O=C(c1cc2nc(-c3cccs3)cc(C(F)(F)F)n2n1)N1CCCc2ccccc21 ?
ALOX12 inhib: -3%; PNC assembly inh: -29; LMNA splice mod: 13%; ALDH1A1 inh: -13%; HPGD block: 14µM*

Results for O=C(OCCN1CCCCC1)c1ccccc1Cl ?
ALOX12 inhib: 0%; PNC assembly inh: -11; LMNA splice mod: 9%; ALDH1A1 inh: 4%; HPGD block: inconclusive

What do the screens show for `COc1cc(CN2CCNC(=O)C2CC(=O)N2CCCO2)cc(OC)c1` (stereo unspecified)?
LMNA splice mod: 5%[46 µM]; ALDH1A1 inh: 8%

Results for Cc1ccc(CCNC(=O)C23CN(Cc4ccccc4)CC2C(c2cccc([N+](=O)[O-])c2)=NO3)cc1 (stereo unspecified) ?
ALOX12 inhib: 3%; PNC assembly inh: inconclusive; LMNA splice mod: -8%; ALDH1A1 inh: inconclusive; HPGD block: -18%

How did COc1cc(OC)cc(C(=O)Nc2ccc(S(=O)(=O)Nc3cc(C)nc(C)n3)cc2)c1 do in these assays?
ALOX12 inhib: 4%; PNC assembly inh: 4; LMNA splice mod: 5%; ALDH1A1 inh: 5µM*; HPGD block: -28%

How did O=C(C1CCC1)N1CCc2cc(S(=O)(=O)NC3CCCC3)ccc21 do in these assays?
ALOX12 inhib: 2%; PNC assembly inh: 43; LMNA splice mod: 2%[0.0737 µM]; ALDH1A1 inh: -9%; HPGD block: 10µM*

What do the screens show for `Cc1cc(C)n(-c2nc3ccccc3nc2N2CCC(C)CC2)n1`?
ALOX12 inhib: -3%; PNC assembly inh: -24; LMNA splice mod: -10%; ALDH1A1 inh: inconclusive; HPGD block: -2%

What do the screens show for `COc1ccc(-c2cc(C(F)(F)F)n3nc(C(=O)N4CCCCC4)cc3n2)cc1OC`?
ALOX12 inhib: -4%; PNC assembly inh: 15; LMNA splice mod: -6%; ALDH1A1 inh: -11%; HPGD block: 0.5µM*; HPGD inh conf: 0.28µM*

How did O=C(N/N=C/c1cccc(C(F)(F)F)c1)c1ccccc1O do in these assays?
LMNA splice mod: -14%[46 µM]; ALDH1A1 inh: 13%

How did COc1cc(/C=C(\NC(C)=O)C(=O)Nc2cccc(O)c2)ccc1OC(C)=O do in these assays?
ALOX12 inhib: 7%; PNC assembly inh: inconclusive; LMNA splice mod: 1%; ALDH1A1 inh: 0.089µM*; HPGD block: -13%

How did CCCCC(=O)Nc1cc([N+](=O)[O-])ccc1Cl do in these assays?
ALOX12 inhib: -1%; PNC assembly inh: inconclusive; LMNA splice mod: 5%; ALDH1A1 inh: 0%; HPGD block: -3%

What do the screens show for `Cc1cc(C(=O)NNC2CC(=O)N(c3ccc4ccccc4c3)C2=O)c(C)o1` (stereo unspecified)?
ALDH1A1 inh: -8%

Results for Cc1ccc(S(=O)(=O)N2CCCC(C(=O)NCCC(C)C)C2)cc1 (stereo unspecified) ?
ALDH1A1 inh: 10%

What do the screens show for `COc1ncc2nc(-c3cc(F)cc(F)c3)c(=O)n(C[C@H]3CCCO3)c2n1`?
ALOX12 inhib: -1%; ALDH1A1 inh: -4%; HPGD block: -12%

Results for CC1CCCC(NC(=O)COC(=O)CCC2CCCC2)C1C (stereo unspecified) ?
ALOX12 inhib: 7%; PNC assembly inh: inconclusive; LMNA splice mod: -9%; ALDH1A1 inh: 11µM*; HPGD block: inconclusive

What do the screens show for `CCOc1ccc(C(C#N)N2CCOCC2)cc1OC` (stereo unspecified)?
ALOX12 inhib: 5%; PNC assembly inh: 27; LMNA splice mod: 13%; ALDH1A1 inh: 10µM*; HPGD block: -13%

Results for Cc1ccc(C(=O)Nc2nnc(S(=O)(=O)N3CCCc4ccccc43)s2)cc1 ?
LMNA splice mod: 3%[46 µM]

How did CCN(CC)S(=O)(=O)c1ccc(OC)c(NC(=S)Nc2cccc(C)c2C)c1 do in these assays?
ALOX12 inhib: 1%; PNC assembly inh: 9; LMNA splice mod: inconclusive; ALDH1A1 inh: 25µM*; HPGD block: 1%

Results for O=C(c1sc2cc([N+](=O)[O-])ccc2c1Cl)N1CCCCC1 ?
ALOX12 inhib: -4%; PNC assembly inh: 4; LMNA splice mod: -32%; ALDH1A1 inh: inconclusive; HPGD block: 1.1µM*; HPGD inh conf: 0.56µM*
